Hits are enriched below; roughly 4.7% of the tested compounds scored in any of these assays.
PABP polyA inh: PABP-poly(A) binding inhibition; P11940; AID 2014; hit rate 1% among 290,000; PABP-poly(A) RNA binding, fluorescence polarization; inhibition, % at 35 µM;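 also: calls also rest on retests at 20 µM and on dose response follow-up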
Target sequence (P11940 whole entry, looked up): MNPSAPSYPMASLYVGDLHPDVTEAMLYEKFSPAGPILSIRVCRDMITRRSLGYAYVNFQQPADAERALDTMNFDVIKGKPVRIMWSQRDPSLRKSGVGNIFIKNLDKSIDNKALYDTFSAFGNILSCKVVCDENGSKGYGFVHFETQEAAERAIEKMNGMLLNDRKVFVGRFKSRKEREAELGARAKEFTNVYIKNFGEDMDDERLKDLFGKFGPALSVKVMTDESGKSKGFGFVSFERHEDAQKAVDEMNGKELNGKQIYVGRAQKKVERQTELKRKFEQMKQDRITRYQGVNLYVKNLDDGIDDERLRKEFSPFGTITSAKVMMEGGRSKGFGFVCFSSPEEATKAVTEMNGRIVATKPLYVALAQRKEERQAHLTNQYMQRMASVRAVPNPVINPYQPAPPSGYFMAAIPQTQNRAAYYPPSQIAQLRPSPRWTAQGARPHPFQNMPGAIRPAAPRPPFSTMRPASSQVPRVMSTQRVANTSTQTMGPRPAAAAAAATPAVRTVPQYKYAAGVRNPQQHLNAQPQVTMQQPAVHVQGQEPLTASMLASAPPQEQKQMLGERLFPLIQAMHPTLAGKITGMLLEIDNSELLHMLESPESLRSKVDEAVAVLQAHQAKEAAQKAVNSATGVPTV
Efflux pump mplx: blocks antifungal efflux pumps in multiplex yeast assay | hit rate 0.44% among 330,000 | inhibition, % at 10 µM | S. cerevisiae Candida pump triplex, Nile Red efflux;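 active = plate passing quality check with inhibition over a set limit, or well fluorescence over plate mean plus 4 SD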;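 also: Nile Red retained in pooled yeast measured as flow cytometry median fluorescence; 0% = buffer negative control and 100% = Enniatin B positive control; higher means more Nile Red kept so more efflux inhibition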
eIF4H FP inh: inhibitors of RNA binding by human eIF4H | Q15056 | eIF4H fluorescence polarization binding assay | inhibition, % at 35 µM | hit rate 0.94% among 290,000 | AID 2012;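 also: calls also rest on retests at 20 µM and on dose response follow-up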
UBC9 SUMO inh: SUMOylation inhibition | P63279 | HTRF SUMOylation assay, SAE1/SAE2 + UBC9, in vitro | inhibition, % at 35 µM | hit rate 0.36% among 290,000; in the data active = inhibition above about 50%, passing the limit was not always enough; inconclusive = no clear call, values can overlap the other calls
PABP1 MLLE inh: inhibitors of microRNA-mediated deadenylation, human PABP1 MLLE binding | inhibition, % at 20 µM | AID 588489 | hit rate 0.36% among 360,000 | P11940 | GST-MLLE / FITC-PAM2 fluorescence polarization; in the data active = inhibition above about 35%, passing the limit was not always enough;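 also: plate controls were DMSO wells with GST-MLLE for no effect and wells lacking GST-MLLE protein for full effect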
ALR inh: blocks human ALR sulfhydryl oxidase activity | purified ALR, DTT oxidation, H2O2 HRP-luminol luminescence | inhibition, % (concentration not given with the values) | hit rate 3.8% among 290,000;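 active = mean replicate inhibition above about 79%, with every replicate also reaching it, limit read from the data; inconclusive = only one of the two criteria met; inactive = mean below limit and not every replicate reaching it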
* hit, by the source's call; i = inactive; ? = inconclusive; nt = no result shown; + = active, no number. Unless noted, no rule for the calls is given here.

SMILES	PABP polyA inh	Efflux pump mplx	eIF4H FP inh	UBC9 SUMO inh	PABP1 MLLE inh	ALR inh
O=C1C2C3CCC(C3)C2C(=O)N1CNc1ccccc1 (configuration not stated)	-10	0	-8	-6	-5	39
CCOc1cc(/C=C(\C#N)C(N)=O)ccc1OS(=O)(=O)c1ccccc1	4	0	1	1	11	98*
COCc1cc(C)nc(N/N=C/c2ccc(Cl)c(Cl)c2)c1C#N	-7	0	1	-3	7	56
O=C(O)CSc1cc(C(=O)c2cc(F)ccc2O)cn2c(=O)c3c(-c4ccccc4)csc3nc12	30	0	50*	62	-18	19
O=C(Nc1ccc(N2CCOCC2)cc1)c1cccc(-n2cnnc2)c1	0	0	7	10	-12	1
O=C(Cn1cncn1)NCc1cc(F)ccc1F	-1	0	-6	-10	-4	-4
O=C(O)c1ccc(S(=O)(=O)/N=C2\C=C(Nc3ccccc3F)C(=O)c3ccccc32)cc1	9	0	-1	92*	26	70
O=C1c2c(O)cc(O)cc2O[C@H](c2ccc(O)cc2)[C@H]1O	nt	0	nt	nt	-7	87*
Cc1cccn2c(=O)c(C=O)c(N3CCCCC3)nc12	10	0	5	-12	12	-2
O=C(Cc1cccs1)N1CCN=C1SCc1cccc(F)c1	0	0	0	16	1	?
CC(=O)N1CCN=C1SCc1ccc(Cl)cc1	5	0	0	12	-15	98*
O=C(NC(=S)N1CCN(c2ccccc2)CC1)c1ccccc1	-5	0	-1	-6	-41	?
CCSc1nnc(NC(=O)CSc2sc3c(O)cc(=O)[nH]c3c2C#N)s1	64*	0	91*	32	-21	70
CCOc1ccc(NC(=O)N(CCCN2CCOCC2)Cc2cccnc2)cc1	-9	0	-6	10	0	-6
Cc1ccc2c(c1)[nH]c1c(N3CCN(Cc4ccccc4)CC3)ncnc12	15	0	4	5	6	98*
CCOC(=O)C1=C(C)NC(C)=C(C(=O)OCC)C1C(=O)OCC(=O)NCc1ccccc1OC	nt	0	nt	nt	-25	-1
Cc1ccc(/C=C/C(=O)NCc2ccco2)o1	+	2	?	12	nt	7
O=C1CSC(=S)N1N=Cc1ccc2c(c1)OCO2	nt	nt	nt	nt	21	nt
COc1ccc(-n2nnnc2SCC(=O)NNC(=O)c2ccc([N+](=O)[O-])cc2)cc1	+	0	63*	8	-61	-5
CC(C)(CO)Nc1ncnc2onc(-c3ccc(F)cc3)c12	74*	0	92*	-6	5	-10
NC(=S)NNC(=O)COc1ccccc1O	8	0	-1	-6	6	89*
O=C(CCn1cccn1)N1CCCC(N2CCN(c3cccc(Cl)c3)CC2)C1 (configuration not stated)	-6	0	-11	3	-12	93*
Cn1c2ccccc2c2cnn(CC(=O)Nc3ccc(Cl)cc3)c(=O)c21	-14	0	-1	52*	10	nt
O=C(NC1CC1)c1cc2cc3ccccc3nc2s1	0	0	7	17	-10	-6
S=C1Cc2ccccc2N1	-10	nt	3	60*	-23	nt
SMILES	PABP polyA inh	Efflux pump mplx	eIF4H FP inh	UBC9 SUMO inh	PABP1 MLLE inh	ALR inh
Cc1ccc(Cn2c(=N)c(S(=O)(=O)c3ccc(Br)cc3)cc3c(=O)n4ccccc4nc32)cc1	1	0	3	-4	-26	-1
Cc1c(CC(=O)N[C@H](C(=O)O)C(C)C)c(=O)oc2cc3c(cc12)CCC(C)(C)O3	3	0	-6	16	-6	-6
CCc1c(O)nc(SCc2nc3ccccc3c(=O)[nH]2)[nH]c1=O	54*	0	+	-32	39*	98*
COc1ccc(N(C)S(=O)(=O)c2cccc(C(=O)NC3CCC(C)CC3)c2)cc1 (configuration not stated)	6	0	6	-5	-2	2
COc1ccc(Cc2nc3ccc(C(=O)NCCCSC)cc3o2)cc1OC	2	0	6	8	15	nt
COc1cc(/C=C2\SC(=S)N(NS(=O)(=O)c3ccccc3)C2=O)ccc1O	-8	0	-6	0	-78	nt
CCN(CCCNC(=O)CCNC(=O)Cn1ccc2ccccc2c1=O)c1ccccc1	2	nt	-1	7	4	nt
CCN(CCNC(=O)Cn1c(=O)sc2ccccc21)c1ccccc1	9	0	1	6	-16	98*
CCc1nc(SCC(=O)NCCc2ccccc2)c2c(=O)n(C)c(=O)n(C)c2n1	-9	0	-6	-6	22	nt
CCS(=O)(=O)NCc1ccc2[nH]c3c(c2c1)CCCC3	46	1.3*	33	17	nt	-95
Cc1cccc(C)c1NC(=O)CN(C)C(=O)c1ccc(OCc2ccccc2)cc1	nt	nt	nt	nt	-3	nt
CCC(=O)Oc1ccc(C/C(=N\O)c2ccc(O)cc2O)o1	-5	0	67	7	6	98*
Cc1cccc(-n2ncc3c2CCCC3NC(=O)CCCN2CCCCC2=O)c1C (configuration not stated)	4	0	-6	8	5	-23
COc1ccc(CN2CCC2(C)C(=O)Nc2cnc3ccccc3c2)c2ccccc12 (configuration not stated)	nt	nt	nt	nt	8	nt
Cc1cccc(C(=O)OCC(=O)NC(=O)Cc2ccccc2)c1O	0	1	-7	-6	18	-1
CCN(CC)C(=O)c1nc[nH]c1C(=O)N1CCC(C)CC1	nt	0	nt	nt	-5	nt
COc1ccc(N(C(=O)c2cnccn2)C(C(=O)NCc2ccccc2)c2ccc(O)cc2)cc1 (configuration not stated)	-5	0	-3	17	5	4
COc1ccc(C(=O)Nc2ccc3nc4n(c(=O)c3c2)CCCC4)cc1[N+](=O)[O-]	86*	0	-2	5	nt	-2
CCOC(=O)c1ccc(N2C(=O)CC(Nc3ccc(O)cc3)C2=O)cc1 (configuration not stated)	-12	0	0	37	-11	97*
COc1cccc(C2C(C(=O)c3cc4cccc(OC)c4o3)=C(O)C(=O)N2c2cc(C)on2)c1OC (configuration not stated)	11	0	2	-9	-6	9
CC(=O)c1cn(CC(=O)Nc2ccccc2C(F)(F)F)c2ccccc12	-1	0	4	7	-7	-8
O=C(NC(=S)NNC(=O)c1ccccc1O)c1cccc([N+](=O)[O-])c1	3	0	14	-22	25	nt
Cc1coc2c1C(=O)C(=O)c1c-2ccc2c(C)cccc12	79*	0	78*	35	-1	19
Cc1ccc(C(=O)N/C(=C\c2ccc(-c3ccccc3[N+](=O)[O-])o2)C(=O)NCCCN2CCOCC2)cc1	82*	0	98*	24	24	0
Cc1ccccc1C1C(C#N)=C2N=C(N)c3c(sc4c3CCCCC4)N2C2=C1C(=O)CC(C)(C)C2 (configuration not stated)	87	0	114*	-7	13	-10
Cc1ccccc1-c1nc(CS(=O)CC(=O)NCCN2CCOCC2)c(C)o1 (configuration not stated)	-10	0	0	-9	27	99*

Bioassay records from PubChem.
